Source: PubChem BioAssay (NCATS)
Values joined by “and” are separate entries in the source; they are usually repeats but may differ in a detail not shown here. Equal entries are not always repeated. Records with an inconclusive call do not appear. Active and inactive are the calls of the source. Unless noted, calls come from the whole dose curve; as a rule, active = well fitted curve in the direction sought with a large enough effect; inconclusive = small, poorly fitted or top-dose-only effect, or another doubt; inactive = no such curve, though single readings can be large; an effect the other way counts as inactive or inconclusive.

Key:
[1] = Cell Viability - Hek293 (AID 427;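 active = compounds whose dose-response curve shows a full or clear partial loss of cell viability, called from curve shape rather than a numeric limit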;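 note: potency is the fitted concentration of half-maximal effect; cells exposed to compound for 40 hours at 37 °C before reading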); settings: qHTS
How it was run: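 Luminescent ATP content (CellTiter-Glo, 20 min at room temperature) was measured after a 40 hr, 37 °C compound exposure of HEK293 cells. AC50 values came from Hill-equation fits of qHTS concentration-response data normalized to DMSO and 100 uM tamoxifen.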

[2] = Cell Viability - SK-N-SH (AID 435; calls by dose curve;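 note: potency is the fitted concentration of half-maximal effect; compound exposure lasted 40 h at 37 °C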); settings: SK-N-SH neuroblastoma cell viability qHTS
How it was run: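 Human neuroblastoma line, 40 h exposure at 37 °C, ATP quantified via luciferase luminescence; DMSO and 100 uM tamoxifen define 0 and 100% inhibition for AC50 fitting.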

[3] = Cell Viability - LYMP2-001 (AID 921); settings: LYMP2-001 lymphoblastoid cell viability; series mostly up to 92.2 µM;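 note: 0% = DMSO only and full inhibition = tetraoctylammonium bromide control wells; nearly all actives have a fitted effect of over 70% in size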
How it was run: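 A lymphoblastoid cell line of human origin was treated with library compounds across a concentration series for 24 hours, and viable cell number was estimated from ATP-driven luciferase light output. Hill modeling gave AC50.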

[4] = Cell Viability - LYMP1-003 - Assay at 40 hr (AID 964); settings: LYMP1-003 lymphoblastoid viability; series mostly up to 92.2 µM; note: % is set by controls: 0 for no effect and ±100 for the full control effect; nearly all actives have a fitted effect of over 60% in size
How it was run: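 Cells were seeded at 2500 per well and incubated 5 hr at 37 C. Compounds were added across a concentration series and left 40 hr at 37 C. CellTiter-Glo was added for 30 min at room temperature before luminescence reading.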

[5] = Cell Viability - LYMP2-004 (AID 966); settings: LYMP2-004 lymphoblastoid cell viability, qHTS; series mostly up to 92.2 µM;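 note: plate controls were DMSO only for no effect and tetraoctylammonium bromide control for full effect; nearly all actives have a fitted effect of over 65% in size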
How it was run: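 Cells seeded 2500/well, rested 5 hr at 37 C, dosed across a concentration series, incubated 24 hr at 37 C, then CellTiter-Glo added for 30 min at room temperature and luminescence read. Hill fitting gave AC50.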

[6] = Cell Viability - LYMP2-005 (AID 967); settings: LYMP2-005 lymphoblastoid cell viability; series mostly up to 92.2 µM;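 note: plate controls were DMSO only for no effect and 92 µM tetraoctylammonium bromide control for full effect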
How it was run: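 Luciferase-based ATP quantitation served as the viability measure in human lymphoblastoid LYMP2-005 cells exposed to test compounds for 24 h at 37 C in complete culture medium. Potency (AC50) was obtained by fitting concentration-response curves with the Hill equation.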

[7] = Cell Viability - LYMP2-015 (AID 971); settings: LYMP2-015 lymphoblastoid cell viability; series mostly up to 92.2 µM;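 note: 0% = DMSO only and full effect = 92 µM tetraoctylammonium bromide; nearly all actives have a fitted effect of over 55% in size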
How it was run: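 Luminescent ATP read-out (CellTiter-Glo) served as the viability measure after lymphoblastoid cells were exposed to compounds for 24 hours at 37 C. Concentration-response data were fitted with the Hill equation to give AC50.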

[8] = Cell Viability - LYMP2-021 (AID 974); settings: LYMP2-021 lymphoblastoid cells viability; series mostly up to 92.2 µM;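 note: compound exposure lasts 24 hours at 37 °C; % is set by controls: 0 for no effect and ±100 for the full control effect; nearly all actives have a fitted effect of over 55% in size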
How it was run: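 Plate 2500 lymphoblastoid cells per well and incubate 5 hr at 37 C. Add compounds over a concentration range and incubate 24 hr at 37 C. Add CellTiter-Glo, wait 30 min at room temperature, read luminescence.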

[9] = Cell Viability - LYMP2-006 (AID 978); settings: LYMP2-006 lymphoblastoid cell viability, qHTS; series mostly up to 92.2 µM; note: % is set by controls: 0 for no effect and ±100 for the full control effect; nearly all actives have a fitted effect of over 60% in size
How it was run: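 In this cytotoxicity screen, the human lymphoblastoid line grew in complete medium with test compounds for 24 hr at 37 C. Cellular ATP served as the viability signal.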

[10] = Cell Viability - LYMP2-010 (AID 981); settings: LYMP2-010 lymphoblastoid cell viability, qHTS; series mostly up to 92.2 µM; note: % is set by controls: 0 for no effect and ±100 for the full control effect; nearly all actives have a fitted effect of over 55% in size
How it was run: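 Luminescent ATP signal (CellTiter-Glo) served as the viability read-out. Cells of the human lymphoblastoid line were treated with compound over a concentration range for 24 hours at 37 C, and AC50 values came from Hill-equation modeling.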

[11] = Cell Viability - LYMP2-012 (AID 982); settings: LYMP2-012 lymphoblastoid cell viability qHTS; series mostly up to 92.2 µM;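 note: cellular ATP by luciferase luminescence where a drop means cytotoxicity; cells exposed to compound for one day before reading; 0% = DMSO only and full loss = 92 µM tetraoctylammonium bromide; nearly all actives have a fitted effect of over 55% in size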
[12] = Cell Viability - LYMP2-022 (AID 987); settings: LYMP2-022 lymphoblastoid cell viability; series mostly up to 92.2 µM; note: nearly all actives have a fitted effect of over 55% in size; note: potency is the fitted concentration of half-maximal effect;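 for viability change, negative = cytotoxic: 0% = DMSO alone and full effect = tetraoctylammonium bromide at 92 µM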
How it was run: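 qHTS: human lymphoblastoid cells 2500/well; 5 hr 37 C; cpd added; 24 hr 37 C; CellTiter-Glo, 30 min RT; luminescence. AC50 via Hill fit; tetraoctylammonium bromide positive ctrl.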

[13] = Cell Viability - LYMP2-024 (AID 988); settings: LYMP2-024 lymphoblastoid cell viability; series mostly up to 92.2 µM;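 note: plate controls were DMSO only for no effect and 92 µM tetraoctylammonium bromide for full effect; nearly all actives have a fitted effect of over 60% in size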
How it was run: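 Steps: seed 2500 cells/well, 5 hr 37 C; add compound, 24 hr 37 C; add CellTiter-Glo, 30 min room temperature; read luminescence. AC50 derived by Hill modelling of concentration-dependent ATP loss.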

[14] = molecular target: Thyroid hormone receptor beta (Homo sapiens) (UniProt P10828); assay: qHTS assay for small molecule antagonists of thyroid hormone receptor beta signaling (AID 588547; active = well fitted inhibition curve with a large enough effect in the signal ratio, with a control signal flat, not every such curve was filed as active; the % refers to the signal ratio;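 note: cells stimulated with 0.4 nM T3 agonist during compound exposure; % is set by controls: 0 for no effect and ±100 for the full control effect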); settings: TR-UAS-bla HEK293, beta-lactamase ratio, antagonist mode, 18 h
Sequence of Thyroid hormone receptor beta (Homo sapiens) (P10828 whole entry, looked up): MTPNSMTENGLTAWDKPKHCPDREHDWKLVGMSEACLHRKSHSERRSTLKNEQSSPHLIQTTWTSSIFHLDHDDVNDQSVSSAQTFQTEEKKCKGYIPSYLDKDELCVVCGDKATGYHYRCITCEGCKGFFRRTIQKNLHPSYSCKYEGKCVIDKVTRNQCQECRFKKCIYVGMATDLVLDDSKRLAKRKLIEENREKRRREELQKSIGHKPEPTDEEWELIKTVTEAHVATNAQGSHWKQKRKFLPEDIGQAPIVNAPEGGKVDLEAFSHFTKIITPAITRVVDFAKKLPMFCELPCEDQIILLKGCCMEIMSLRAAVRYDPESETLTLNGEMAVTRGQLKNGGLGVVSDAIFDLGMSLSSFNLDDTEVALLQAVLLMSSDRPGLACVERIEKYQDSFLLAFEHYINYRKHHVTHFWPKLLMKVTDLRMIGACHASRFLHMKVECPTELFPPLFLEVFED
How it was run: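 Inhibition of T3-driven (0.4nM final) beta-lactamase reporter activity was measured over 0.59 nM to 92 uM compound after 18 h at 37 C. The cells were GripTite HEK293 TR-UAS-bla in charcoal/dextran-stripped serum, with CCF4 ratio read-out and IC50 from Hill fits.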

[15] = qHTS assay for small molecule activators of the p53 signaling pathway (AID 651743; active = well fitted activation curve with a large enough effect in the signal ratio, not every such curve was filed as active; the % refers to the signal ratio; note: potency is the fitted concentration of half-maximal effect; for activation: % of control where 0% means no effect); settings: HCT-116 p53RE-bla, beta-lactamase FRET ratio, 16 h; activation: stronger effect = higher value
How it was run: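 Read-out is fluorescence intensity from the LiveBLAzer B/G FRET substrate, added for 2 hours at room temperature after HCT-116 p53RE-bla cells had been incubated with compounds for 16 hours at 37 C.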

[16] = qHTS assay for small molecule disruptors of the mitochondrial membrane potential - 1 hr assay (AID 651754; calls by dose curve; note: nearly all actives have a fitted effect of over 35% in size; note: potency is the fitted concentration of half-maximal effect); settings: series mostly up to 92.2 µM
How it was run: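 HepG2, 2,000 cells/well, overnight attachment; cpd or DMSO 1 hr, 37C/5% CO2; Mito-MPS dye 30 min, 37C; fluorescence monomer (490/535) and aggregate (540/590).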

[17] = qHTS assay for small molecule disruptors of the mitochondrial membrane potential - 5 hr assay (AID 651755; calls by dose curve; note: nearly all actives have a fitted effect of over 40% in size; note: potency is the fitted concentration of half-maximal effect); settings: JC-1-type ratio dye; series mostly up to 92.2 µM
How it was run: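 HepG2, 2,000 cells/well, overnight attach; cpd or DMSO 5 hr, 37C/5% CO2; Mito-MPS 30 min 37C; fluor 490/535 + 540/590 nm.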

[18] = qHTS assay for small molecule antagonists of the retinoid-related orphan receptor gamma (ROR-gamma) signaling pathway - cell viability counter screen (AID 720652; active = well fitted curve in the direction sought with a large enough effect in the repeat runs; an effect the other way counts as inactive or inconclusive;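 note: compound exposure lasted 16 hr before ATP read; % is set by controls: 0 for no effect and ±100 for the full control effect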); settings: RORgamma reporter cell line viability counter screen; series mostly up to 92.2 µM
How it was run: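 Luminescence from CellTiter-Glo after 30 min at room temperature reported cellular ATP as the cytotoxicity measure. Cells were the CHO reporter line with doxycycline-induced ROR-gamma expression, exposed to compound for 16 hr at 37 C.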

[19] = molecular target: Nuclear receptor subfamily 1 group I member 2 (Rattus norvegicus) (UniProt Q9R1A7); assay: qHTS assay for small molecule activators of the rat pregnane X receptor (rPXR) signaling pathway (AID 651751; call rule not given here; note: 0% is about no effect); settings: rPXR reporter cells, luciferase (One-Glo), 24 h
Sequence of Nuclear receptor subfamily 1 group I member 2 (Rattus norvegicus) (Q9R1A7 whole entry, looked up): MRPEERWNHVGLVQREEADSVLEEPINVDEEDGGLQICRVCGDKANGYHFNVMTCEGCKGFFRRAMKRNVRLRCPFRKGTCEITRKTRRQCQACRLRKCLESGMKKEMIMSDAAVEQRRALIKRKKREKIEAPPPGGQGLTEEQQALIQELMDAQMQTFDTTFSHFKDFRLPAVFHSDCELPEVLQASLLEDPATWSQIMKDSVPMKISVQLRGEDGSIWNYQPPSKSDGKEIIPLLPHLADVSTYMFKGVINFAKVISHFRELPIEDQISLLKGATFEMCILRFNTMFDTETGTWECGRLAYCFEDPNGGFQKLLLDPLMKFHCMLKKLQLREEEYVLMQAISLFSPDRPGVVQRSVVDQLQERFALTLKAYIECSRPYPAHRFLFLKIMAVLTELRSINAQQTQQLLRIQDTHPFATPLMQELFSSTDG

[20] = Cell Viability - SH-SY5Y (AID 544); settings: SH-SY5Y neuroblastoma cell viability; viability change, negative = cytotoxic: at 92.2 µM (top of the series)
How it was run: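 Luminescent ATP read-out (CellTiter-Glo) measures loss of viable SH-SY5Y neuroblastoma cells after 40 hr compound exposure at 37 °C. AC50 values derive from standard Hill modelling of qHTS concentration-response data.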

C[Si](C)(C)Cl
inactive: Potency [1] > 92 µM | Potency [2] > 92 µM | Potency [3] | Potency [4] | Potency [5] | Potency [6] | Potency [7] | Potency [8] | Potency [9] | Potency [10] | Potency [11] | Potency [12] | Potency [13] | activity change % (negative = inhibition) [14] -7.14% | activation [15] -2.87% | Potency [16] | Potency [17] | Potency [18] | max response [19] 1.16%

c1ccc2c(c1)ccc1ccccc12
inactive: Potency [1] > 92 µM | Potency [2] > 92 µM | Potency [3] | Potency [4] | Potency [5] | Potency [7] | Potency [8] | Potency [9] | Potency [10] | Potency [11] | Potency [12] | Potency [13] | activity change % (negative = inhibition) [14] 0.286% | activation [15] -2.61% and 2.1% | Potency [16] | Potency [17] | Potency [18] | max response [19] -1.82% and 1.55%

c1ccncc1
inactive: Potency [1] > 92 µM | Potency [2] > 92 µM | Potency [20] | Potency [3] | Potency [4] | Potency [5] | Potency [6] | Potency [7] | Potency [8] | Potency [9] | Potency [10] | Potency [11] | Potency [12] | Potency [13] | activity change % (negative = inhibition) [14] -8.3% | activation [15] -0.205% | Potency [16] | Potency [17] | Potency [18] | max response [19] 3.74%

CCN(CC)c1ccc(N)cc1
active: viability change, negative = cytotoxic [20] -88.7% | Potency [12] 39.8 µM | Potency [16] 29.8 µM | Potency [17] 29.8 µM
inactive: activation [15] 11.7% | Potency [18] | max response [19] 3.24%

Nc1cnn([C@@H]2O[C@H](CO)[C@@H](O)[C@H]2O)c(=O)n1
active: Potency [15] 0.794 µM
inactive: Potency [1] > 92 µM | Potency [2] > 92 µM | Potency [20] | Potency [3] | Potency [4] | Potency [5] | Potency [6] | Potency [7] | Potency [8] | Potency [9] | Potency [10] | Potency [11] | Potency [12] | Potency [13] | Potency [16] | Potency [17] | Potency [18] | max response [19] 3.54%

O=C1OC(=O)c2ccccc21
inactive: Potency [1] > 92 µM | Potency [2] > 92 µM | Potency [3] | Potency [4] | Potency [5] | Potency [6] | Potency [7] | Potency [8] | Potency [9] | Potency [10] | Potency [11] | Potency [12] | Potency [13] | activity change % (negative = inhibition) [14] 1.82% | activation [15] -3.66% | Potency [16] | Potency [17] | Potency [18]

CC(=O)Nc1cccc(C)c1
inactive: Potency [1] > 92 µM | Potency [3] | Potency [4] | Potency [7] | Potency [8] | Potency [9] | Potency [10] | Potency [11] | Potency [12] | Potency [13] | activation [15] 0.223% | Potency [16] | Potency [17] | Potency [18] | max response [19] -0.307%
